Data reported in the supplement of paper PMC6555819.

These sequences were tested on VDR:RXRa (NR concentration 270 nM, RXRa partner concentration 90 nM) (assay: PBM binding z-score (relative to random genomic background probes); higher = stronger binding; sequences stand for … in GC…GCGATTGACAGCGTAGAATGAAGG).
Protocol: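 Protein-binding microarray (Agilent 4x180K custom design, double-stranded 60-nt probes: 5' GC cap, 34-nt variable region, 24-nt constant primer region; full probe sequence given). Purified or IVT nuclear receptor:RXRα heterodimers (3:1 NR:RXRα, mostly 270:90 nM) or homodimers were incubated for 1 h in PBS with 2% milk and no ligand, then detected with Alexa488 antibodies. Fluorescence from o1-orientation probes (~5 replicates averaged) was converted to z-scores against 500 random hg19 background probes. Variable regions are seed direct-repeat (DR0–DR5) sites, all their single-nucleotide variants and half-site ablations.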

| Sequence | PBM binding z-score |
| --- | --- |
| CAAACTAGGTCTAAGGTCAAAGTCGAGCCAACCA | 4.26 |
| AGAACGAGGGCAATGAGTTGATAGTACGGGTGGC | 5.53 |
| TCTTGTAGATCAGCATGTTAAGAAAGCTGGCCAA | 0.172 |
| ATCCCTAGGTAAAGATAGTTCAGTGAATGCAAAT | 0.829 |
| TCATATCGGTAAAGGTGAAAGTCGAACGATATGA | 0.691 |
| AGAATGAGGTTAAGATCAAGGAAACAGAATACAT | 1.09 |
| CCTAGCAGGCCTATCTGGGTCACTCAAGGCTTGA | 0.253 |
| ACTATTAGTTGAGACGAGGCCAACCGATAGGTTG | 0.333 |
| AGAATGAGGTTACCAAATATCAGGGAAACGCTTG | 1.34 |
| TCTAGTTGGACAAAGGTCACACACTCGAAATGCG | 5.09 |
| CGACCAAGGTGAACAAGGTCGTTGATTACTATTC | 6.02 |
| ATCTCTAGGAAAAGATAGTTCAGTGAATGCAAAT | 0.581 |
| CCGACTGGGACAAAGGTTACCATACTCAGTACGA | 1.14 |
| CAAACTAGGTCAAAGATCAAAGTCGAGCCAACCA | 2.52 |
| CCTCGGAGGACGGAAGGTCAGAGCTGTCCGCTTT | 0.873 |
| CCTAGTGGGCCAAAAAGGTCATTGATGCCGATAA | 4.82 |
| ACTATTAGTTGAGACGAGGGCTACCGATAGGTTG | -0.103 |
| ATCTCTAGGTAACAAGTTGAGTGAAAGAGAGGAC | 0.415 |
| ACTCGGAGAACAAAGGTCAGAGCTACGCCAGTGA | 2.77 |
| CAGCCTAGGTCAGGGCGAGTATAGGAGGAACGTT | 0.552 |

| Sequence | PBM binding z-score |
| --- | --- |
| ATCGAAATGTCGAGGTGAGTATAGAGAAAGGGAA | -0.253 |
| ATCGAAAAGTCGAGGTGAGTATAGAGAAAGGGAA | -0.237 |
| CGTCCATGGTCAAGGTCAGTGAAAGAGACTCGAA | 1.51 |
| TCTTGTAGATCAAGAGAGGTTAAGAAAGTGCGCT | 1.77 |
| CCTAGCACGCCAGGGTCACTCAAGCATTTCGCTT | 2.56 |
| ATCTCTAGGTAAAAAGTTCAGTGAAAGAGAGGAC | 1.39 |
| CCTAGCAGGCCAGGGTCACTCACGCATTTCGCTT | 2.3 |
| CCGAGTAGTTTATGGGGCATTCAGGCAACGGTGA | -0.229 |
| CATACAGGGTCAGCTACGCCAGAGTAGGGACGGC | 2.74 |
| ACAAACAGGTGATGAAGGTAACTCAGGCTATCAT | 0.56 |
| GCGACTGGGGCAAAGCAGGTAACCATAAGGTTGG | -0.313 |
| CCTTACGGGTCACAAGGTTATAGCACGACGAGCG | 4.37 |
| TCGAGTAGGTTAGTGGCATTCAGAATGGCGTCGA | -0.261 |
| GCAGACAGGTGAAACGAAGGTAACTCAGGGTGGC | -0.301 |
| AGAATGAGGGCAATGAGTTGATAGCACGGGTGGC | 4.98 |
| CCTAGTTGGTCTAGGTCACACACGCTATAGGTAC | 1.42 |
| TATACAGGGTCAAAGGCCAGAGCACGAATGTCGA | 4.37 |
| TCATATAGGTAAATGCTAGGTGAAATTCCGATCT | 0.761 |
| GCTAGCAGGCGATTTGGGTCACTCAATGACGGGC | -0.205 |
| CCTTACGGGTCACTGACAGGTTATAGGATTTGGA | 3.77 |
